Experimental data: PubChem BioAssay (NCI)
“And” between values parts separate entries of the source, which are not always exact repeats. Identical values can stand only once. This is part of a sample that, as a whole, favours compounds with a hit. Of some 83,000 tested, about 20% had one in any assay.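 96-well plates, one dose, 48 hours. Percent growth reported; active if below 10.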 Unmarked numbers belong to inactive results. The source made the active and inactive calls.

The compounds below were run on HL-60(TB) leukemia (assay: NCI-60 one-dose screen, 48 h (100 = growth as untreated, 0 = no growth, -100 = all killed)). Conditions: 10 µM unless noted.

Row | SMILES | growth
1 | Fc1ccc2[nH]cc(-c3nonc3-c3c[nH]c4ccc(Br)cc34)c2c1 | 34.5%
2 | C=CC(=O)NC(=O)Nc1ccccc1Cl | 33.4%
3 | N#Cc1c(-c2ccc(O)cc2)c2c(N)nn(-c3ccccc3)c2[nH]c1=O | 102%
4 | OB(O)c1ccccc1 | 98.1%
5 | CCCCn1cnc2c(=O)[nH]cnc21 | 108%
6 | Cc1[nH]c(=O)[nH]c(=O)c1Br | 129%
7 | CCCCCCCCCCCCCCCCC(Br)C(=O)O (stereo not drawn) | 111%
8 | COc1ccc(/C=N/NC(=O)CCN2c3ccccc3Sc3ccccc32)cc1 | 82%
9 | Cc1cc(C(C)(C)c2cc(C)c(O)c(CN(C)C)c2)cc(CN(C)C)c1O | 81.1%
10 | O=C1Nc2cc(-c3ccncc3)ccc2/C1=C/c1ccc[nH]1 | 99.9%
11 | Clc1ccc2c(c1)c(-c1ccccc1)nc1nncn12 | 112%
12 | O=C(Nc1ccccc1S)c1ccccc1 | 105%
13 | O=C1c2cccnc2C(=O)c2c1c(C(=O)NCCn1ccnc1)c1ccccn21 | 0.989% (active)
14 | N#Cc1cccc(/C=C(/C(=O)c2ccccc2)c2ccccc2)c1 | 43.7%
15 | Cc1ccc(-c2nnc(COc3ccc(-c4nnc(N)s4)cc3)o2)cc1 | 96.4%
16 | CC1=C/C(=C(\c2ccc(N(C)C)cc2)c2ccc([N+](C)(C)C)cc2)C=CC1=[N+](C)C | 98.6%
17 | COc1cc(C2CC(c3cccc(Br)c3)=NN2C(C)=O)cc(OC)c1OC (stereo not drawn) | 78.2%
18 | COc1cccc(-c2nnc(COc3ccc(-c4nc5ccc(C)cc5[nH]4)cc3OC)o2)c1 | -56.2% (active)
19 | CN(CC(=O)Nc1nc2ccccc2[nH]1)S(=O)(=O)c1ccc(Cl)cc1 | 90%
20 | Nc1ccc2c(O)cc(S(=O)(=O)O)cc2c1 | 89.8% and 67%
21 | COc1ccc(-c2ccc(C)n2-c2ccc(-c3nc4ccccc4s3)cc2)cc1 | 53.5%
22 | CCCCCCCCCCCC(=O)C(CCCCCCCCCC)C(=O)Nc1ccccc1 (stereo not drawn) | 101%
23 | COc1cccc(-n2cc(-c3nc(Nc4cc(C)[nH]n4)c4ccccc4n3)nn2)c1 | 48.1%
24 | ClCc1ccc(-c2ccc(Cn3cnc4nc(Cl)nc(Cl)c43)cc2)cc1 | -78.9% (active)
25 | O=C(Nc1ccc(Cl)c(C(F)(F)F)c1)Nc1ccc(-c2cccnc2)cc1N1CCC(CO)CC1 | -6.89% (active)
26 | COc1cccc2cc(-c3cc4ccccc4[nH]3)/c(=N/C(=S)Nc3ccccc3)oc12 | 101%
27 | COc1ccc(C2CC(c3ccc(Nc4nc(Nc5ccccc5)nc(Nc5ccccc5)n4)cc3)=NN2C(C)=O)cc1 (stereo not drawn) | 95.1%
28 | NC(=Nc1ccc(N)cc1)C(N)=Nc1ccc(N)cc1 | 59.6%
